Test results published in PubChem BioAssay AID623911 (Vanderbilt High Throughput Screening Facility, 2012).
Among all 2,100 compounds or so, about 770 (37%) were called active. The list shows a part of the results. Values without a mark were called inactive.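 Rule for the calls: active = by-eye trace score of 1 for enhancers or -1 for inhibitors, so actives lie on both sides (some results past the limit were not filed as active); inactive = score 0, or 3 fluorescent, or 4 baseline rise.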

biological target: G protein-activated inward rectifier potassium channel 2 (Homo sapiens) + G protein-activated inward rectifier potassium channel 1 (Homo sapiens) (UniProt P48051+P48549); test: GIRK1/2 thallium flux modulators, retest, confirmation, cell-based, HEK293 rmGlu8/hGIRK1/2, FluoZin-2 (AID 623911); conditions: HEK293 rmGlu8/hGIRK1/2, thallium flux FluoZin-2; actives lie on both sides; glutamate co-added at its EC20 level
Sequence (P48051 whole entry, looked up): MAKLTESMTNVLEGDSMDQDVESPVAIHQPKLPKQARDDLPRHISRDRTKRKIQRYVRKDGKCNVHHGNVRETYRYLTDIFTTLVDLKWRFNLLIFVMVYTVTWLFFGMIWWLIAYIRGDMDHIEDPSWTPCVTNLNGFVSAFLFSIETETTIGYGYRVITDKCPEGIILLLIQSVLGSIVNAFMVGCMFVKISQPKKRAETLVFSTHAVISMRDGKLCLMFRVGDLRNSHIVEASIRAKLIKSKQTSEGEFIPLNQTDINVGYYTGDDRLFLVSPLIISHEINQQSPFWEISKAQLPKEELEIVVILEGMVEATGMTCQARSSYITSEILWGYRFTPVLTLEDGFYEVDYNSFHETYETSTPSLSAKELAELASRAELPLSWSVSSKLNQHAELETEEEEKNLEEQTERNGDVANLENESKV
Sequence (P48549 whole entry, looked up): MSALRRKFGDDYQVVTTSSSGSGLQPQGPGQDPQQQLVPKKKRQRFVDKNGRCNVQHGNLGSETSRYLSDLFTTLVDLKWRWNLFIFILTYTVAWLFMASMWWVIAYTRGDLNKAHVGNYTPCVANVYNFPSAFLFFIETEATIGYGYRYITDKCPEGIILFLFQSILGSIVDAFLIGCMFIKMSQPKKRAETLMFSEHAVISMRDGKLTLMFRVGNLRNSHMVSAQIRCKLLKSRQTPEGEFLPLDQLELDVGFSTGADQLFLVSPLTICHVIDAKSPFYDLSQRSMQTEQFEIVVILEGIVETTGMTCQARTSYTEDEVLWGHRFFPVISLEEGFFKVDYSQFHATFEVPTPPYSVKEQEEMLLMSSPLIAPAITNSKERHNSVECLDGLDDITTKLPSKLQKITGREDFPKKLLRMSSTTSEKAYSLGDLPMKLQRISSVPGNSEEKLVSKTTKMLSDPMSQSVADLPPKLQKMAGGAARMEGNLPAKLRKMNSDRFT

SMILES	manual score
Cc1cc(C(=O)OCC(=O)Nc2ccc(F)cc2)c(C)o1	0
O=[N+]([O-])c1ccc(/C=N/NC(=S)Nc2ccccc2F)o1	1 (active)
O=C(Nc1nnc(SCc2ccc(F)cc2)s1)C1CC(=O)N(c2ccc3c(c2)OCCO3)C1 (stereo not drawn)	0
Cc1ccccc1Nc1nc2nonc2nc1N1CCOCC1	0
COc1ccccc1NC(=O)c1ccc(S(=O)(=O)N2CCCC2)cc1	0
O=C(NCCCn1ccnc1)Nc1ccc(Cl)c(Cl)c1	0
CC(C)n1c(NCc2c[nH]c3ccccc23)nc2ccccc21	-1 (active)
CC(C)c1nc(N2CCOCC2)c(C#N)c2c1CCCC2	0
CCCCn1c(SCC(=O)NCc2ccco2)nc2ccccc2c1=O	0.5
Cc1ccccc1N=Nc1ccc(O)c2ncccc12	0
Cn1c(NC(=O)Cc2ccc(F)cc2)cc(=O)n(C)c1=O	0
O=C(Cc1ccccc1)Nc1nc(=O)c2ccccc2s1	0
CC(C)c1ccccc1NC(=O)COC(=O)/C=C/c1cccc([N+](=O)[O-])c1	0
Cc1cccc2c(=O)cc(C)n(CC(=O)N3CCCCC3)c12	0
Oc1oc(-c2cccc3ccccc23)nc1/C=N/c1nccs1	0
CCNC(=S)Nc1scc(-c2ccccc2)c1C(=O)OCC	1 (active)
CCOC(=O)c1[nH]c(C)c(C(=O)NC2CCCCC2)c1C	0
CN1CCN(C(=O)Nc2cccc3ccccc23)CC1	0
CCOC(=O)c1c(-c2ccc(C)o2)csc1NC(=S)NC(=O)c1cccs1	0
C=CCOc1cccc(C2/C(=C(/O)c3ccc(C)cc3)C(=O)C(=O)N2CCN2CCOCC2)c1 (stereo not drawn)	0
O=C(NC(=S)N1CCN(c2ccc([N+](=O)[O-])cc2)CC1)c1ccc(F)cc1	1 (active)
O=S(=O)(c1ccc(Cl)c(F)c1)N1CCC(c2nc(-c3ccncc3)no2)CC1	1 (active)

SMILES	manual score
O=C(c1oc(=O)c2ccccc2c1-c1ccccc1)N1CCN(C2CCCCC2)CC1	-1 (active)
Nc1c(-c2ccccc2)cnn1-c1ccc(C(=O)O)cc1	0
CCOC(=O)C1=C(C)NC(=O)NC1c1ccc(Br)o1 (stereo not drawn)	0
CC(=O)Nc1ccc(C(=O)CSc2nc3ccc(C)cc3[nH]2)cc1	0
O=C(COc1ccccc1)NC(=S)Nc1cccc([N+](=O)[O-])c1	1 (active)
COc1ccccc1CNC(=O)c1c(N)n(CCCN2CCOCC2)c2nc3ccccc3nc12	0
O=C(CN1C(=O)c2cccc3cccc(c23)C1=O)N1CCN(c2ccccn2)CC1	3
O=S(=O)(Nc1nc(-c2sccc2Cl)cs1)c1cc(Cl)ccc1Cl	0
Cc1cc(C)c2nc(SCC(=O)NCCC3=CCCCC3)cc(C)c2c1	1 (active)
CC1=NN(/C(=N\c2nnc(C)s2)Nc2ccccc2)[C@H](c2cccc3ccccc23)S1	0
Cc1ccc(C2CC2C(=O)NNC(=S)Nc2cccc(Cl)c2)cc1 (stereo not drawn)	0
Cc1ccc(/C(O)=C2\C(=O)C(=O)N(c3cc(C)on3)C2c2cccc(Br)c2)cc1 (stereo not drawn)	0
CC(C)c1nc(=S)c2ccccc2[nH]1	1 (active)
COc1ccc(-c2nnc(NC(=O)c3ccc(S(=O)(=O)N4CCCc5ccccc54)cc3)o2)cc1	0
Fc1ccccc1CNC(=S)Nc1ccc(Cl)cc1	1 (active)
Fc1ccc2nc(Nc3nc4c(F)cc(F)cc4s3)sc2c1	0
Cc1ccc(-c2n[nH]c(=S)n2/N=C/c2cccs2)cc1	0.5
COc1ccc2c(-c3ccccc3)cc(SCC(=O)N(C)C3CCS(=O)(=O)C3)nc2c1 (stereo not drawn)	0
Fc1ccc(CSc2nc3ccccc3[nH]2)c2ccccc12	1 (active)
CC(C)CNC(=S)NC(=O)c1ccc(Cl)cc1Cl	1 (active)
Cc1ccc(NC(=S)NNc2ncc(C(F)(F)F)cc2Cl)c(C)c1	0
Cn1c(CNc2nc3ccccc3n2CCN2CCCCC2)nc2ccccc21	-1 (active)

SMILES	manual score
O=C(Nc1nnc(-c2ccc3c(c2)CCCC3)o1)C1COc2ccccc2O1 (stereo not drawn)	1 (active)
CN(C(=S)NC(=O)c1ccccc1Br)C1CCCCC1	1 (active)
O=C(Nc1ccc(-c2nc3ccccc3o2)cc1)c1cc(-n2cnnc2)ccc1Cl	0
C=C(C)CNC(=S)Nc1nc2c(cc1C(=O)OCC)CCCC2	1 (active)
C=CCN(CC=C)C(=S)NC(=O)c1ccc(-c2ccccc2)cc1	1 (active)
O=S(=O)(Cc1ccccc1)N1CCc2ccccc21	3
CC12CCC(C(=O)N(CSC(=S)N/N=C\c3ccccc3)C1=O)C2(C)C (stereo not drawn)	1 (active)
C=CCn1c(=S)[nH]c2ccc(Br)cc2c1=O	1 (active)
CN1CCN(CC(=O)N2c3ccccc3C(C)(c3ccccc3)CC2(C)C)CC1 (stereo not drawn)	-1 (active)
S=C(Nc1cccc(Br)c1)c1ccccc1	0
Cc1ccc(Nc2n[nH]c(C)c2[N+](=O)[O-])cc1C	-0.5
CC(Nc1ccc(Br)cn1)c1cc(Cl)ccc1O (stereo not drawn)	0
C/C(=N/NC(=S)Nc1ccccc1)c1ccc2c(c1)OCO2	0
CCOC(=O)c1cnn2c1[nH]c(=O)c1ccccc12	1 (active)
Clc1cccc(CSc2nnc(-c3ccccn3)n2Cc2ccco2)c1	0
CCN(CC)c1ccc2c(c1)OC(N)=C(C#N)C2c1cccnc1 (stereo not drawn)	3
CC1CCCC(NC(=O)Nc2cccs2)C1C (stereo not drawn)	1 (active)
COc1ccc(Br)cc1CNC(=O)Nc1cccs1	1 (active)
CC(C)c1cc(C(F)(F)F)n2nc(C(=O)Nc3ccc4c(c3)OCO4)cc2n1	0
CCc1c(C)c(C#N)c2nc3ccccc3n2c1NCc1ccco1	-1 (active)
Cc1ccc(C)c(-n2nnnc2SCC(=O)Nc2cccc(-c3nnc4n3CCCCC4)c2)c1	3
Cc1ccc(-n2ncc3c(SCc4ccccc4)ncnc32)cc1	1 (active)

SMILES	manual score
O=C(c1cc(-c2ccccc2)on1)N1CCCC1	0
Cc1ccc(N=Nc2ccc(O)c3ncccc23)cc1	0
c1cn(CC2(Cn3ccnc3)COC2)cn1	0
N=c1c2c(ncn1CCN1CCOCC1)Oc1ccc3ccccc3c1C2c1ccccc1 (stereo not drawn)	-1 (active)
Cc1ccc(CSc2nc3ccncc3[nH]2)cc1	0
Cc1ccc(Cn2c(SCC(=O)NCC3CCCO3)nc3c(sc4ccccc43)c2=O)cc1 (stereo not drawn)	0.5
Cc1noc(C)c1CSc1nc2ccccc2c(=O)n1-c1ccc(F)cc1F	0
CCCOC(=O)c1ccc(-c2c(C)noc2-c2ccc(OC)cc2O)o1	0
O=C(O)CCC(=O)NC1CCCCCCC1	0
CCOc1ccccc1NC(=O)CSc1nnc(-c2ccco2)n1Cc1ccco1	0
CC1(C)Cc2c(ccc3ccccc23)-c2nnc(-c3cccnc3)n21	0
CCCn1nnnc1NC(=O)c1ccc2ccccc2c1	1 (active)
COc1ccc(/C=C2\N=C(SC)NC2=O)cc1	1 (active)
O=C(c1ccc(-c2ccccc2)cc1)N1CCN(c2ncccn2)CC1	0
CC12CN(Cc3ccccc3)CC(C)(CN(Cc3ccccc3)C1)C2=NO	-1 (active)
c1ccc2c(N3CCCCCC3)nc(-c3ccncc3)nc2c1	-1 (active)
Cc1ccccc1-c1nc(CN2CCC(C(=O)NCc3ccco3)CC2)c(C)o1	-1 (active)
Cc1ccccc1-c1nc(CN2CCC(C(=O)NCCCN3CC(C)CC(C)C3)CC2)c(C)o1 (stereo not drawn)	-1 (active)
CCCCn1c(N)c(C(=S)NC(=O)CC(C)C)c(=O)n(C)c1=O	1 (active)
Cc1cc(C)c2nc(SC(C)C(=O)NCC(=O)Nc3ccc(F)c(F)c3F)cc(C)c2c1 (stereo not drawn)	0
COc1cc(NC(=O)C(=O)NNC(=O)C2CCCCC2)c(OC)cc1Cl	1 (active)
CC(/C=N/n1c(COc2ccccc2)n[nH]c1=S)=C\c1ccccc1	0

SMILES	manual score
CCN(CC)C(=O)COc1ccc2oc(C)c(C(=O)OC)c2c1	0
COC(=O)c1ccc2c(=O)n(CC3CCCO3)c(=S)[nH]c2c1 (stereo not drawn)	0
O=C(N/N=C\c1ccc(Cl)s1)c1cccs1	1 (active)
CCOC(=O)CSC1=C(C#N)C(=O)NC(c2ccc(OC)c(OC)c2)S1 (stereo not drawn)	0
CCOC(=O)c1cc(NC(=O)SCC(=O)O)c(C)nc1C	0
Cc1ccc(-c2nnn(CC(=O)NC3CC4CCC3C4)n2)cc1 (stereo not drawn)	1 (active)
O=C(CCS(=O)NCc1ccccc1)NCc1ccccc1 (stereo not drawn)	0
Cc1ccccc1C(=O)NNC(=S)NC(=O)c1ccc(Cl)cc1Cl	1 (active)
CCOC(=O)c1c(CNCCN(CC)CC)n(C)c2cc(Br)c(OC)cc12	-1 (active)
CC(/C=N/NC(=O)c1c(Br)cnn1C)=C\c1ccccc1	0.5
Cc1ccc(OCC(=O)Nc2ccc(C)c(S(=O)(=O)N3CCCCC3)c2)c([N+](=O)[O-])n1	1 (active)
Cc1ccc(/C=N/Nc2nc(Cl)c(Cl)cc2Cl)s1	0
COc1cc(C)ccc1OCCOc1cc(C)ccc1Cl	0
CCN(CC)c1ccc(C(=O)NC(=S)N2CCN(Cc3ccc4c(c3)OCO4)CC2)cc1	0
S=C(Nc1ccccc1Cl)Nc1ccc(Cl)cc1Cl	1 (active)
Fc1cccc(/C=N/NC(=S)Nc2ccccc2Cl)c1	0.5
OC(c1ccccc1)C1CN(Cc2ccccc2)CCC1(O)c1ccccc1 (stereo not drawn)	-1 (active)
O=C(Nc1nnc(-c2ccc3c(c2)CCCC3)o1)c1ccccc1	1 (active)
CCc1ccccc1N(C)C(=O)CCc1nc(-c2ccc(C)cc2)no1	-1 (active)
Cc1ccc(S(=O)(=O)c2c(C)cc(C)nc2Cl)c(C)c1	0
